Reference: PubChem BioAssay (NCI)
Compounds without any hit were thinned out: in the full panel of roughly 83,000, 20% have a hit.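 Compound tested at a single concentration for 48 hours in 96-well plates; a percent growth value below 10 was scored as active.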 Calls of active or inactive are those of the source.

What was measured:
Assay in all cases: NCI-60 one-dose screen, 48 h (100 = growth as untreated, 0 = no growth, -100 = all killed)
Settings in all cases: 10 µM unless noted
[1] = tested on: DU-145 prostate
[2] = tested on: K-562 leukemia
[3] = tested on: MALME-3M melanoma
[4] = tested on: MDA-MB-231 breast
[5] = tested on: RXF 393 renal
[6] = tested on: SF-268 CNS
[7] = tested on: SF-295 CNS
[8] = tested on: SF-539 CNS
[9] = tested on: UACC-257 melanoma
[10] = tested on: M14 melanoma
[11] = tested on: HCT-15 colon
[12] = tested on: HT29 colon
[13] = tested on: SNB-75 CNS
[14] = tested on: SNB-19 CNS
[15] = tested on: U251 CNS
[16] = tested on: SK-MEL-5 melanoma
[17] = tested on: UACC-62 melanoma
[18] = tested on: LOX IMVI melanoma
[19] = tested on: SK-MEL-28 melanoma
[20] = tested on: PC-3 prostate

Measured: growth

O=C(N/N=C/c1ccc2c(c1)OCO2)c1cnn2c1NC(c1ccccc1)C2 (stereo not drawn)
inactive: [1] 60.9% | [2] 29.8% | [3] 55.1% | [4] 53.2% | [6] 66% | [7] 47.3% | [8] 59.1% | [9] 72.4% | [10] 42.7% | [11] 28% | [12] 26.7% | [13] 54.8% | [14] 62.9% | [15] 69.6% | [16] 37.3% | [17] 32.7% | [18] 26.4% | [19] 71.8%
active: [5] 6.73%

COc1ccccc1/C=C/C(=O)/C=C/c1ccccc1O
active: [1] -31.2% | [2] -6.29% | [3] -3.21% | [4] 4.57% | [5] -75.8% | [6] 1.68% | [7] -37.4% | [8] -63% | [10] -31% | [11] -17.7% | [12] -41.8% | [15] -78.9% | [17] -58.9% | [18] -67.7% | [19] -86.9%
inactive: [9] 69.7% | [13] 31.3% | [14] 31.8% | [16] 63.7%

COc1ccc(-c2nn(-c3ccc(NC(=O)c4ccc(Cl)c(Cl)c4)cc3)cc2-c2ccncc2)cc1Cl
active: [2] 5.86% | [4] -16.3% | [5] -82.1% | [7] -31.5% | [10] 6.62% | [11] -1.71% | [12] -27.7%
inactive: [1] 68.4% | [3] 43% | [6] 49.2% | [8] 26% | [9] 93.3% | [13] 59.4% | [14] 56.7% | [15] 25% | [20] 26.7% | [17] 24.5% | [19] 65.8%

O=C(COc1ccc(/C=C2\CSc3ccccc3C2=O)cc1)c1ccc(Cl)cc1
inactive: [1] 113% | [2] 99.2% | [3] 98.7% | [4] 97% | [5] 90.4% | [6] 104% | [7] 125% | [8] 106% | [9] 121% | [10] 101% | [11] 108% | [12] 121% | [13] 108% | [14] 92.3% | [15] 104% | [16] 116% | [17] 83% | [18] 95%

COc1cc2nc(N3CCC[C@H](NC4=CC(=O)c5ccccc5C4=O)C3)nc(N)c2cc1OC
inactive: [9] 97.7% | [10] 96.2% | [20] 54.5%
active: [1] -54.1% | [2] -48.4% | [3] -81.3% | [4] -86.8% | [5] -76.7% | [6] -52.3% | [7] -96.8% | [8] -100% | [11] -63.5% | [12] -69.1% | [13] -83.5% | [14] -74.7% | [15] -90.2% | [17] -87.9% | [18] -82.9% | [19] -85.2%

c1ccc(-c2n(Cc3ccc4ccccc4c3)c3ccccc3[n+]2Cc2ccc3ccccc3c2)cc1
active: [1] 4.24% | [2] -35.8% | [3] -57.5% | [4] -49.4% | [5] -39.4% | [6] -61.9% | [7] -47.1% | [8] -16.2% | [9] -21.4% | [10] -75.8% | [11] -31.9% | [12] -68.1% | [13] -43.9% | [14] -16.4% | [15] -73.3% | [20] -30.5% | [17] -82.9% | [18] -97.3% | [19] -43.7%

COc1cc(/C=C/c2cc(/C=C/c3ccc(O)c(OC)c3)n(-c3ccccc3)n2)ccc1O
active: [1] -45.7% | [2] -15.5% | [3] -39% | [4] 5.23% | [5] -70% | [6] -12.5% | [7] -71.5% | [8] -39.8% | [10] -56% | [11] -3.38% | [12] -52.4% | [13] -53.2% | [14] 1.18% | [15] 1.47% | [20] -33.1% | [17] -84.4% | [18] -37.1% | [19] -6.73%
inactive: [9] 16%

CCCN(CCC)c1ccc(/C=C/c2ccc3cc(OCC)ccc3n2)cc1
inactive: [1] 91.6% | [2] 72.9% | [3] 88% | [4] 109% | [5] 81.6% | [6] 90.7% | [7] 91.9% | [8] 90.7% | [9] 84.3% | [10] 86.4% | [11] 78.6% | [12] 66.7% | [13] 98.6% | [14] 90% | [15] 74.9% | [16] 78.3% | [17] 86.6% | [18] 97.6% | [19] 64.8%

O=C1c2ccccc2C(=O)c2c(Nc3ccc(CCO)cc3)ccc(O)c21
inactive: [1] 60.7% | [2] 17.2% | [3] 77.2% | [4] 56.4% | [5] 74.6% | [6] 60.4% | [7] 50.2% | [8] 84.8% | [9] 101% | [10] 80.3% | [11] 61.7% | [12] 57.4% | [13] 64.3% | [14] 84.8% | [15] 74.2% | [16] 86.7% | [17] 74.9% | [18] 51.6% | [19] 44.8%

CCOC(=O)c1c(-c2cc(OC)c(OC)c(OC)c2)csc1N
inactive: [1] 101% | [2] 45.5% | [3] 92.1% | [4] 105% | [5] 93.2% | [6] 94.5% | [7] 65.4% | [8] 94.7% | [9] 104% | [10] 89.8% | [11] 66.9% | [12] 71.9% | [13] 84.2% | [14] 108% | [15] 97.2% | [20] 88.6% | [17] 88.6% | [18] 95.4% | [19] 91.1%

Cc1nc2ccc(Cl)cc2n1C
inactive: [1] 115% | [2] 92.4% | [3] 106% | [4] 118% | [5] 101% | [6] 103% | [7] 104% | [8] 106% | [9] 100% | [10] 106% | [11] 113% | [12] 98.8% | [13] 103% | [14] 99.5% | [15] 99.7% | [20] 101% | [17] 106% | [18] 108% | [19] 117%

COc1ccc(C(=O)COc2cccc(/C=C3\CSc4ccc(C)cc4C3=O)c2)cc1
inactive: [1] 109% | [2] 29.3% | [3] 98.2% | [4] 79.4% | [5] 71.1% | [6] 104% | [7] 102% | [8] 103% | [9] 95.5% | [10] 93.8% | [11] 84.8% | [12] 101% | [13] 95% | [14] 97% | [15] 97% | [16] 88.2% | [17] 75.2% | [18] 74.2% | [19] 120%

COc1cc2oc(-c3ccc(O)cc3)cc(=O)c2c(O)c1I
inactive: [1] 104% | [2] 92.6% | [3] 115% | [4] 99% | [5] 138% | [6] 105% | [7] 97% | [8] 100% | [9] 96.6% | [10] 110% | [11] 100% | [12] 107% | [13] 99% | [14] 95.9% | [15] 97% | [16] 101% | [17] 102% | [18] 107% | [19] 108%

O=C1CN2CCC1C/C2=C\c1ccnc2c(Cl)cccc12 (stereo not drawn)
inactive: [1] 111% | [2] 95.7% | [3] 112% | [4] 90.1% | [5] 107% | [6] 101% | [7] 91.2% | [8] 110% | [9] 95.2% | [10] 103% | [11] 82.6% | [12] 106% | [13] 85.5% | [14] 98.2% | [15] 98.4% | [16] 108% | [17] 90.5% | [18] 96% | [19] 127%

COc1ccc(OC)c(C2C(C#N)=C(N)Oc3cc(O)ccc32)c1 (stereo not drawn)
inactive: [1] 107% | [2] 83.4% | [3] 85.9% | [4] 99% | [5] 92.1% | [6] 98.2% | [7] 83.3% | [8] 104% | [9] 99.9% | [10] 100% | [11] 94.4% | [12] 95.4% | [13] 91.5% | [14] 102% | [15] 99% | [20] 95.5% | [17] 91.9% | [18] 100% | [19] 103%
